In PubChem BioAssay (NCI) one finds growth inhibition data, which are given here for 39 molecules.

This is part of a sample that, as a whole, favours compounds with a hit. Of some 79,000 tested, about 15% had one in any assay. Unmarked numbers belong to inactive results. Activity calls are given as the source filed them. Cut-off read from the data, not from the text of the source: active = growth inhibition above about 70%; inactive = the rest. Where a SMILES comes first, the peptide text is derived from it. The star is where a group is joined. Cbz = O=C(OCc1ccccc1)*

The nature of assay [1]: NCI Yeast Anticancer Drug Screen. Data for the rad50 strain (AID 155).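 Note: 0% = growth of vehicle-only cultures of the same strain.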 Conditions: S. cerevisiae rad50 strain growth inhibition; at 50.0 µM; stronger effect = higher value. An outline of the steps:
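Growth of the mutant yeast was measured after compound exposure and referenced to vehicle-treated cultures.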

A short description of assay [2]: NCI Yeast Anticancer Drug Screen. Data for the mec2-1 strain (AID 157). Conditions: S. cerevisiae mec2-1 strain, at 50.0 µM, stronger effect = higher value. The procedure, abridged:
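Strain: mec2-1 (DNA repair/cell cycle alteration). Compound exposure, then growth measured; inhibition expressed relative to vehicle.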

The nature of assay [3]: NCI Yeast Anticancer Drug Screen. Data for the sgs1 mgt1 strain (AID 161).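 Note: 0% = growth of cultures given vehicle only.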 The following applies: S. cerevisiae sgs1 mgt1 strain, at 50.0 µM, stronger effect = higher value. The procedure, abridged: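 Mutant yeast exposed to compound; growth scored against vehicle-only wells.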
Assay [4] can be described thus: NCI Yeast Anticancer Drug Screen. Data for the cln2 rad14 strain (AID 165).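 Note: 0% = growth equal to vehicle treated cultures.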 Conditions: S. cerevisiae cln2 rad14 strain, at 50.0 µM, stronger effect = higher value. An outline of the steps: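 Compounds are applied to the cln2 rad14 yeast strain, and growth is then compared with that of vehicle-treated cultures to give inhibition.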
Assay [5] in a line: NCI Yeast Anticancer Drug Screen. Data for the bub3 strain (AID 167). The following applies: S. cerevisiae bub3 mutant strain, at 50.0 µM, stronger effect = higher value. An outline of the steps:
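Whole-cell yeast assay. The mutant strain was incubated with compounds, and growth inhibition was determined by comparison with vehicle-treated cells.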

Assay [6] is described as follows: NCI Yeast Anticancer Drug Screen. Data for the mlh1 rad18 strain (AID 175). The following applies: S. cerevisiae mlh1 rad18 strain growth inhibition; at 50.0 µM; stronger effect = higher value. The procedure, abridged: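 Read-out is yeast growth inhibition, calculated against vehicle-only controls. The compound was applied to a strain engineered with DNA damage repair alterations.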

As for `CC1(C)C=Cc2c(ccc(C(=O)Cc3ccccc3)c2O)O1`, the growth inhibition was 24.1% in assay [1]; 17.4% in assay [2]; 26.4% in assay [3]; -8.1% in assay [4]; 16% in assay [5]; 23.1% in assay [6].
Turning to `CCOC(=O)CNC(=O)C(=[N+]=[N-])C(=O)COc1ccc(Cl)cc1Cl`, the growth inhibition in assay [1] is 3.4%; in assay [2], -9%; in assay [3], 18.1%; in assay [4] it was -18.3%; in assay [5] it was 19.4%; in assay [6], -5.05%.
Turning to `CCCCCNc1ncnc2c1cnn2C`, the growth inhibition was 7.6% in assay [1]; 0.6% in assay [2]; -1.35% in assay [3]; -12.4% in assay [4]; 22.6% in assay [5]; -0.4% in assay [6].
Take `COc1c(C)c(C)c(Br)c(C)c1C`: the growth inhibition in assay [1] is 6.35%; in assay [2], 7.65%; in assay [3], 6.7%; in assay [4] it was 15.6%; in assay [5] it was 0.55%; in assay [6], 12.2%.
Turning to `C/C=C(\C)C(=O)N/N=C\C=C\c1ccccc1`, the growth inhibition was -12.2% in assay [1]; -10.8% in assay [2]; 0.95% in assay [3]; -44.8% in assay [4]; -16.1% in assay [5]; -7.05% in assay [6].
In the case of `CCCC=NCCCC`, the growth inhibition in assay [1] is -17.1%; in assay [2] it was -7.55%; in assay [3] it was -35.6%; in assay [4], -67%; in assay [5], -30%; in assay [6] it was -24.4%.
Consider `FC(F)(F)C(F)(F)C(F)(F)c1n[nH]c(C(F)(F)C(F)(F)C(F)(F)F)n1`, for which the growth inhibition is 12.8% in assay [1]; 15.1% in assay [2]; 33.4% in assay [3]; 2.95% in assay [4]; 18.5% in assay [5]; -0.1% in assay [6].
For `O=C(CCCCC(=O)Nc1ccc2[nH]c3ccccc3c(=O)c2c1)Nc1ccc2[nH]c3ccccc3c(=O)c2c1`, the growth inhibition in assay [1] is 0.35%; in assay [2], 0.25%; in assay [3], -3.1%; in assay [4], -2.5%; in assay [5] it was -3.45%; in assay [6], 7.75%.
Consider `O=C(O)CN1C(=O)C2C3c4ccccc4C(c4ccccc43)C2C1=O` (centres undefined), for which the growth inhibition in assay [1] was -5.65%; in assay [2] it was -4.7%; in assay [3], 1.25%; in assay [4], -26.6%; in assay [5], -19.6%; in assay [6], 0%.
Take `CN(C)c1nc2nccnc2c(=O)[nH]1`: the growth inhibition in assay [1] was 11.4%; in assay [2], -1.75%; in assay [3], -11.2%; in assay [4] it was -52.5%; in assay [5], 6.45%; in assay [6], -14.3%.
As for `CC(C)CC(C)(CC(C)C)C(=O)O`, the growth inhibition in assay [1] was 9.95%; in assay [2], -7.75%; in assay [3] it was 7.8%; in assay [4], -1.5%; in assay [5], -1.3%; in assay [6], 11.8%.
On to `C=C1CCCCCCCCCCC12SCCCS2`, for which the growth inhibition in assay [1] is -42.1%; in assay [2], 7.6%; in assay [3], -25.7%; in assay [4], -11.9%; in assay [5], 20%; in assay [6], -26.6%.
Consider `Cc1cc(C)c(C(=O)CCC(=O)O)c(C)c1`, for which the growth inhibition in assay [1] is 11.8%; in assay [2] it was 7.8%; in assay [3], 16.6%; in assay [4], 17.9%; in assay [5], -4.7%; in assay [6], 16.6%.
On to `CO/C(=N\N=C\c1cccc(Cl)c1)c1ccncc1`, for which the growth inhibition is 6.35% in assay [1]; -9.6% in assay [2]; -13.8% in assay [3]; -24.4% in assay [4]; -18.1% in assay [5]; -11.1% in assay [6].
Turning to `CC(O[Si](C)(C)C(C)(C)C)[C@H](NC(=O)OCC(Cl)(Cl)Cl)C(=O)O` (some centres undefined), the growth inhibition in assay [1] was -9.6%; in assay [2] it was -27.8%; in assay [3], -17.1%; in assay [4], 26.1%; in assay [5], -45%; in assay [6], -14.8%.
Regarding `O=C(Nc1ccc(Br)cc1C(F)(F)F)C(F)(F)F`, the growth inhibition is 6% in assay [1]; -5.7% in assay [2]; -2.15% in assay [3]; -28.9% in assay [4]; 1.9% in assay [5]; -16.2% in assay [6].
For `COc1cccc2c1C(=O)c1c(OC)c(CBr)cc(OC)c1C2=O`, the growth inhibition in assay [1] is 37.6%; in assay [2], 9.55%; in assay [3] it was 15.9%; in assay [4] it was -36.6%; in assay [5], -7.85%; in assay [6] it was 15.5%.
Consider `Cc1ccc(Cl)c(NC(=O)c2ccccc2Cl)c1`, for which the growth inhibition in assay [1] was 6.2%; in assay [2], 8.2%; in assay [3], 18.8%; in assay [4] it was -8%; in assay [5] it was 12.4%; in assay [6], 30.9%.
As to `C[n+]1cccc2cccc(N)c21`, the growth inhibition was 22.1% in assay [1]; 0.1% in assay [2]; 11.3% in assay [3]; -5.65% in assay [4]; 15.5% in assay [5]; 5.6% in assay [6].
For `CN(C)c1ccc(/C=N/NC=O)c(Cl)c1`, the growth inhibition in assay [1] is 0.15%; in assay [2] it was 8.25%; in assay [3], -0.6%; in assay [4], 11.3%; in assay [5] it was -0.65%; in assay [6], -15.3%.
For `CCOC(=O)CCC(NC(=O)C(CCC(=O)O)NC(=O)OCc1ccccc1)C(=O)OCC` (stereo not drawn) (Cbz-Glu-Glu(OEt)-OEt; configuration not given here), the growth inhibition in assay [1] was 26.4%; in assay [2], -6.25%; in assay [3], -1.85%; in assay [4], -13.4%; in assay [5], 0.05%; in assay [6] it was 0.05%.
On to `NC1(N)ON(c2ccc(C=O)cc2)C(c2ccc([N+](=O)[O-])cc2)S1` (centres undefined), for which the growth inhibition was 18.3% in assay [1]; 8.45% in assay [2]; 11% in assay [3]; 16.3% in assay [4]; -0.7% in assay [5]; 16.7% in assay [6].
For `C=C1[C@H](OCC(C)C)[C@@H](OC(=O)C(C)CC)[C@@H](O)C(C)(C)/C=C/[C@H](C)C(=O)[C@@]2(O)C[C@H](C)[C@H](O)[C@@H]2[C@H]1OC(=O)C(C)CC` (some centres undefined), the growth inhibition in assay [1] is 47%; in assay [2], 46.6%; in assay [3], 75.2% (active); in assay [4], 69.3%; in assay [5] it was 73.7% (active); in assay [6] it was 58.1%.
As for `Cc1ccc(/C=N/S(=O)(=O)Cc2ccccc2)cc1`, the growth inhibition was -11.6% in assay [1]; 3.8% in assay [2]; 10.2% in assay [3]; 4.9% in assay [4]; 0.15% in assay [5]; -0.15% in assay [6].
Regarding `Cc1ccc(S(=O)(=O)OC2CCCCCC2c2ccccc2)cc1` (centres undefined), the growth inhibition in assay [1] was 7.85%; in assay [2], -5.1%; in assay [3], 0.05%; in assay [4], -42.5%; in assay [5], -2.75%; in assay [6], -3.55%.
Turning to `CCC1(CC)C(=O)N(C(=O)c2ccccc2)N(C(=O)c2ccc(Cl)cc2)C1=O`, the growth inhibition in assay [1] is 20.9%; in assay [2], 18.7%; in assay [3], 34.5%; in assay [4] it was 32.5%; in assay [5], 46.8%; in assay [6], -79.8%.
Regarding `Cc1c(CCCl)c(Cl)n2c(nc3ccccc32)c1C#N`, the growth inhibition was 38.7% in assay [1]; 20.8% in assay [2]; 39.4% in assay [3]; 32.5% in assay [4]; 22.8% in assay [5]; 57.1% in assay [6].
Consider `COc1ccc(C2OC3=C(Nc4ccc([N+](=O)[O-])cc4N3)C2=O)cc1OC` (centres undefined), for which the growth inhibition in assay [1] is -9.75%; in assay [2], -24.2%; in assay [3], -16.1%; in assay [4], -3.7%; in assay [5], -32.5%; in assay [6], -0.7%.
As to `CN(C)CC1CCC/C(=C\c2ccc(N(C)C)cc2)C1=O` (centres undefined), the growth inhibition in assay [1] was -18.6%; in assay [2], -44.9%; in assay [3], -9.85%; in assay [4], 12.2%; in assay [5], 6.2%; in assay [6] it was -34.3%.
For `CC1([N+](=O)[O-])COC2(CCCCC2)OC1`, the growth inhibition in assay [1] was 18.2%; in assay [2], 9.75%; in assay [3], -6.1%; in assay [4], -22.1%; in assay [5], 4.3%; in assay [6], 24.2%.
For the molecule `COc1cc(NC(C)CCCNC(C)C)c2nccc(C)c2c1` (centres undefined), the growth inhibition is 17.4% in assay [1]; 16.3% in assay [2]; 20.9% in assay [3]; 3.25% in assay [4]; 11.6% in assay [5]; 27.9% in assay [6].
Turning to `NC(=O)c1cccc[n+]1[O-]`, the growth inhibition in assay [1] was -6.25%; in assay [2] it was 7.25%; in assay [3], -12.6%; in assay [4] it was 6.05%; in assay [5], 19.6%; in assay [6], 1.3%.
For `COc1ccc(CC2CC(Cc3ccc(OC)c(OC)c3)C(=O)O2)cc1OC` (centres undefined), the growth inhibition in assay [1] was -33.9%; in assay [2] it was 15.7%; in assay [3], -23.4%; in assay [4], -33.2%; in assay [5], 3.95%; in assay [6], 2.85%.
Regarding `COC1=CC(=O)C(CCC(C)=O)=CC1=O`, the growth inhibition is -41.3% in assay [1]; -29.6% in assay [2]; -9.55% in assay [3]; -16.4% in assay [4]; 15.2% in assay [5]; -4.3% in assay [6].
`O=[N+]([O-])c1ccc(Br)cc1`: the growth inhibition is -6.5% in assay [1]; -14.2% in assay [2]; 17.7% in assay [3]; 16.2% in assay [4]; -2.3% in assay [5]; 19.2% in assay [6].
On to `COc1ccc(Cl)cc1NC(=O)Oc1ccc2ccccc2c1`, for which the growth inhibition in assay [1] is -5.8%; in assay [2] it was 29.2%; in assay [3], 12.2%; in assay [4] it was -12.7%; in assay [5], 27.3%; in assay [6], 38.2%.
`O=C1C(OCc2ccccc2)=C(OCc2ccccc2)C(=O)c2ccccc21`: the growth inhibition was 14.2% in assay [1]; 3.1% in assay [2]; 31.6% in assay [3]; 10.2% in assay [4]; -30.1% in assay [5]; 36.3% in assay [6].
With `O=C(Cl)c1cc(I)c(I)c(I)c1`, the growth inhibition in assay [1] was 41%; in assay [2], 47.3%; in assay [3] it was 54.3%; in assay [4] it was 37.2%; in assay [5], 53.2%; in assay [6], 40%.
In the case of `Cc1cc(Cl)ccc1-n1nc(C)c2c(N)nc(N)nc21`, the growth inhibition was 17.4% in assay [1]; 6.5% in assay [2]; 13.7% in assay [3]; -1.55% in assay [4]; 24.7% in assay [5]; 23.1% in assay [6].
